Test results taken from PubChem BioAssay AID1159580 (chemical genetic matrix, 2015).
Values joined by “and” are separate entries in the source; they are usually repeats but may differ in a detail not shown here. Equal values may be shown once. In all, about 5,500 compounds went through this assay and about 2,000 (36%) were called active. Another 18% or so got no clear call; they are omitted. Rule as the data show it: active = normalized growth mostly below about 0.91 (no sharp cut-off); inconclusive = no clear call, values can overlap the other calls; inactive = mostly above about 0.92. Some of the results follow. A structure can be active in one record and inactive in another.

Assay: chemical genetic growth profiling, strain panel (AID 1159580);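 also: tested at 20 µM; growth read once vehicle control cultures reached saturation at 30 °C; 1 = growth at the plate median or of vehicle wells; lower values mean less growth of the strain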
Conditions: S. cerevisiae deletion strains, growth OD
[1] = locus YCL061C, strain MRC1, stronger effect = lower value
[2] = locus YHR030C, strain SLT2, stronger effect = lower value
[3] = locus YJL187C, strain SWE1, stronger effect = lower value

Measured: normalized growth

NCCOB(c1ccccc1)c1ccccc1
0.892 (active) and 0.987 (inactive): locus YAL030W, strain snc1, stronger effect = lower value
active: locus YAL026C, strain drs2, stronger effect = lower value 0.153 and 0.218 | locus YBL061C, strain skt5, stronger effect = lower value 0.578 and 0.786 | locus YBR009C, strain hhf1, stronger effect = lower value 0.758 and 0.788 | locus YBR279W, strain paf1, stronger effect = lower value 0.46 and 0.808 | [1] 0.827 and 0.759 | locus YCL069W, strain vba3, stronger effect = lower value 0.437 and 0.312 | locus YCR088W, strain abp1, stronger effect = lower value 0.604 and 0.524 | locus YDR001C, strain nth1, stronger effect = lower value 0.651 and 0.789 | locus YDR334W, strain swr1, stronger effect = lower value 0.472 and 0.793 | locus YDR392W, strain spt3, stronger effect = lower value 0.423 and 0.451 | locus YER015W, strain faa2, stronger effect = lower value 0.528 and 0.733 | locus YFR010W, strain ubp6, stronger effect = lower value 0.351 and 0.387 | locus YGL227W, strain vid30, stronger effect = lower value 0.602 and 0.427 | locus YGL240W, strain doc1, stronger effect = lower value 0.822 and 0.865 | locus YGL253W, strain hxk2, stronger effect = lower value 0.468 and 0.384 | locus YHR013C, strain ard1, stronger effect = lower value 0.432 and 0.49 | locus YHR027C, strain rpn1, stronger effect = lower value 0.799 and 0.766 | [2] 0.106 | locus YHR079C, strain IRE1, stronger effect = lower value 0.11 | locus YJL092W, strain hpr5, stronger effect = lower value 0.334 and 0.399 | locus YJL095W, strain BCK1, stronger effect = lower value 0.106 | locus YJL115W, strain asf1, stronger effect = lower value 0.85 and 0.877 | locus YJL154C, strain vps35, stronger effect = lower value 0.454 and 0.657 | locus YJL164C, strain tpk1, stronger effect = lower value 0.824 and 0.786 | locus YJL166W, strain qcr8, stronger effect = lower value 0.841 and 0.839 | [3] 0.798 | locus YJR066W, strain TOR1, stronger effect = lower value 0.00283 | locus YKL160W, strain elf1, stronger effect = lower value 0.717 and 0.751 | locus YKR026C, strain gcn3, stronger effect = lower value 0.381 and 0.353 | locus YKR091W, strain srl3, stronger effect = lower value 0.357 and 0.316 | locus YLR113W, strain HOG1, stronger effect = lower value 0.141 | locus YLR221C, strain rsa3, stronger effect = lower value 0.372 and 0.709 | locus YLR258W, strain gsy2, stronger effect = lower value 0.578 and 0.778 | locus YLR342W, strain FKS1, stronger effect = lower value 0.841 and 0.823 | locus YLR357W, strain rsc2, stronger effect = lower value 0.629 | locus YLR370C, strain arc18, stronger effect = lower value 0.44 and 0.485 | locus YMR058W, strain fet3, stronger effect = lower value 0.167 and 0.157 | locus YMR125W, strain sto1, stronger effect = lower value 0.759 and 0.824 | locus YMR129W, stronger effect = lower value 0.507 and 0.306 | locus YMR231W, strain pep5, stronger effect = lower value 0.247 and 0.309 | locus YNL071W, strain lat1, stronger effect = lower value 0.248 and 0.315 | locus YNL183C, strain NPR1, stronger effect = lower value 0.000102 | locus YNL209W, strain ssb2, stronger effect = lower value 0.699 and 0.694 | locus YNL248C, strain rpa49, stronger effect = lower value 0.693 and 0.758 | locus YNR049C, strain mso1, stronger effect = lower value 0.585 and 0.756 | locus YOR070C, strain gyp1, stronger effect = lower value 0.657 and 0.767 | locus YOR083W, strain WHI5, stronger effect = lower value 0.202 and 0.184 | locus YOR106W, strain vam3, stronger effect = lower value 0.688 and 0.741 | locus YOR231W, strain MKK1, stronger effect = lower value 0.0985 | locus YOR265W, strain rbl2, stronger effect = lower value 0.79 and 0.861 | locus YPL051W, strain arl3, stronger effect = lower value 0.622 and 0.599 | locus YPL256C, strain CLN2, stronger effect = lower value 0.118
0.868 (active) and 0.944 (inactive): locus YLL041C, strain sdh2, stronger effect = lower value
0.836 (active) and 0.998 (inactive): locus YLL026W, stronger effect = lower value
0.879 (active) and 0.913 (inactive): locus YCL011C, strain gbp2, stronger effect = lower value
0.694 (active) and 0.939 (inactive): locus YLR027C, strain aat2, stronger effect = lower value
inactive: locus YAL021C, strain ccr4, stronger effect = lower value 0.936 and 0.969 | locus YBR023C, strain chs3, stronger effect = lower value 0.925 and 0.92 | locus YBR171W, strain sec66, stronger effect = lower value 0.968 and 0.998 | locus YBR231C, strain swc5, stronger effect = lower value 1.03 and 1 | locus YCL016C, strain dcc1, stronger effect = lower value 1.01 and 0.977 | locus YDL005C, strain med2, stronger effect = lower value 1 and 1.03 | locus YDL040C, strain nat1, stronger effect = lower value 1.01 and 1.02 | locus YDR069C, strain doa4, stronger effect = lower value 1.02 and 1.01 | locus YDR137W, strain rgp1, stronger effect = lower value 0.997 and 0.987 | locus YDR159W, strain sac3, stronger effect = lower value 1.03 and 1.06 | locus YDR195W, strain ref2 1.11 and 1.07 | locus YDR297W, strain sur2, stronger effect = lower value 1.01 and 0.979 | locus YDR335W, strain msn5, stronger effect = lower value 1 and 0.991 | locus YEL003W, strain gim4, stronger effect = lower value 1.02 and 0.999 | locus YEL037C, strain rad23, stronger effect = lower value 1.01 | locus YEL061C, strain CIN8 (second series), stronger effect = lower value 1.01 | locus YER016W, strain bim1, stronger effect = lower value 1.02 | locus YER111C, strain swi4, stronger effect = lower value 1.02 and 1.01 | locus YGL167C, strain pmr1, stronger effect = lower value 1.04 and 1.05 | locus YGL173C, strain kem1, stronger effect = lower value 0.927 and 0.93 | locus YHR142W, strain chs7, stronger effect = lower value 0.882 and 0.977 | locus YJL129C, strain trk1, stronger effect = lower value 0.965 and 0.979 | locus YLL001W, strain dnm1, stronger effect = lower value 0.995 and 0.946 | locus YLR320W, strain mms22, stronger effect = lower value 0.973 and 1 | locus YLR384C, strain iki3, stronger effect = lower value 1.02 | locus YML120C, strain ndi1, stronger effect = lower value 0.961 and 0.993 | locus YMR205C, strain PFK2, stronger effect = lower value 0.937 and 0.943 | locus YNL322C, strain KRE1 (second series), stronger effect = lower value 1.04 and 1.03 | locus YOR001W, strain rrp6, stronger effect = lower value 0.947 and 1 | locus YOR080W, strain dia2, stronger effect = lower value 1.02 | locus YOR270C, strain vph1, stronger effect = lower value 0.934 and 0.992 | locus YOR290C, strain snf2, stronger effect = lower value 0.895 and 0.926 | locus YPL078C, strain atp4, stronger effect = lower value 0.967 and 0.972 | locus YPL240C, strain hsp82, stronger effect = lower value 1.02 and 0.932
0.891 (inactive) and 0.792 (active): locus YPL106C, strain sse1, stronger effect = lower value
0.923 (inactive) and 0.845 (active): locus YLR262C, strain YPT6 (second series), stronger effect = lower value
0.887 (active) and 0.923 (inactive): locus YJL095W, strain BCK1 (second series), stronger effect = lower value
0.815 (active) and 0.926 (inactive): locus YER155C, strain BEM2 (second series), stronger effect = lower value

CC(=O)c1ccc(-c2ccc(Cl)c(Cl)c2)o1
active: locus YAL013W, strain DEP1, stronger effect = lower value 0.803 | locus YBR229C, strain ROT2, stronger effect = lower value 0.825 | [1] 0.776 | locus YDL101C, strain DUN1, stronger effect = lower value 0.661 | locus YDL134C, strain PPH21, stronger effect = lower value 0.428 | locus YEL061C, strain CIN8, stronger effect = lower value 0.445 | locus YGR078C, strain PAC10, stronger effect = lower value 0.863 | [2] 0.0914 | locus YHR087W, strain rtc3, stronger effect = lower value 0.816 | [3] 0.807 | locus YJR043C, strain POL32, stronger effect = lower value 0.8 | locus YJR075W, strain HOC1, stronger effect = lower value 0.787 | locus YLR039C, strain RIC1, stronger effect = lower value 0.207 | locus YLR085C, strain ARP6, stronger effect = lower value 0.112 | locus YLR262C, strain YPT6, stronger effect = lower value 0.264 | locus YML094W, strain GIM5, stronger effect = lower value 0.633 | locus YMR219W, strain ESC1, stronger effect = lower value 0.877 | locus YMR263W, strain SAP30, stronger effect = lower value 0.629 | locus YNL128W, strain TEP1, stronger effect = lower value 0.82 | locus YNL153C, strain GIM3, stronger effect = lower value 0.838 | locus YNL298W, strain CLA4 (second series), stronger effect = lower value 0.373 | locus YNR030W, strain Alg12, stronger effect = lower value 0.483 | locus YOL006C, strain TOP1, stronger effect = lower value 0.15 | locus YPL055C, strain LGE1, stronger effect = lower value 0.747 | locus YPL241C, strain CIN2, stronger effect = lower value 0.365 | locus YPR135W, strain CTF4, stronger effect = lower value 0.213
inactive: locus YGR229C, strain SMI1, stronger effect = lower value 0.956 | locus YLR058C, strain SHM2 (second series), stronger effect = lower value 0.994 | locus YNL322C, strain KRE1, stronger effect = lower value 0.99
